# Assay outcomes from PubChem.
# HCV inhibitor = qHTS Assay for Inhibitors of Hepatitis C Virus (HCV); 3.4% of 340,000 active; AID 651820, 2012; Potency, µM (doses to about 41.8 µM), inactives show at the highest dose activity change, negative = inhibition, usual class: inhibitors; Huh7.5.1 HCVcc-Cre infection, luciferase reporter, 44 h; active = well fitted inhibition curve with a large enough effect; inconclusive = small, poorly fitted or top-dose-only effect, or another doubt; inactive = no such curve, though single readings can be large or run the other way
#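 Infectious HCVcc-Cre (~0.5 moi) was added to cells just after compound, with cells seeded 4 h earlier at 1,000 per well. Luciferase activity after 44 h culture reported infection; substrate was incubated 15 min at room temperature before reading.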
# VACV Venus inh = qHTS for Stage-Specific Inhibitors of Vaccinia Orthopoxvirus: Venus Reporter Primary qHTS | Vaccinia virus Venus reporter expression, fluorescence | Potency, µM (series often up to 36.5 µM), for the others: at the highest dose activity change, negative = inhibition, hits mostly inhibitors | 0.46% of 330,000 active | AID 720580, 2013; calls by dose curve; tested in A549 cells; note: nearly all actives have a fitted effect of over 30% in size
# Vaccinia mCherry = qHTS for Stage-Specific Inhibitors of Vaccinia Orthopoxvirus: mCherry Reporter Primary qHTS | 0.63% of 310,000 active | Vaccinia virus mCherry reporter infection, fluorescence | Potency, µM (series often up to 36.5 µM), inactives show at the highest dose activity change, negative = inhibition, usual class: inhibitors; calls by dose curve; tested in A549 cells; note: nearly all actives have a fitted effect of over 35% in size
# * marks the source's active call; other numbers are inactive results; i = inactive; ? = inconclusive; . = not tested or not shown; ! = a repeat was not active; [ ] = remark or other dose. In the library only some 3.3% were active in any assay of this set; here they are far more common. % is set by controls: 0 for no effect and ±100 for the full control effect; potency is the fitted concentration of half-maximal effect.
SMILES,HCV inhibitor,VACV Venus inh,Vaccinia mCherry
O=[N+]([O-])c1ccc(/C=N/n2c(CO)nc3ccccc32)s1,10µM*,4µM*,5µM*
CS(=O)(=O)c1ccc(C(O)C(CO)NC(=O)C(Cl)Cl)cc1 (stereo not drawn),.,-8%,-15%
COc1ccc(-c2nc(-c3ccc4c(c3)OCO4)[nH]c2-c2ccc(OC)cc2)cc1,8.9µM*,?,?
CCNc1nc(Nc2ccc(C)c(Cl)c2)c2cnn(C)c2n1,14µM*,.,.
CCC(C)C(=O)Nc1nc(C)c(-c2csc(Nc3cc(Cl)ccc3OC)n2)s1 (stereo not drawn),?,-22%,-19%
CN(C)S(=O)(=O)Oc1ccc(Cl)cc1C(=O)Nc1cccc(C(F)(F)F)c1,11µM*,.,.
COc1ccc(C2Nc3ccccc3C(=O)N2Cc2ccco2)cc1 (stereo not drawn),.,-9%,i
COC(=O)[C@@H]1CCCN1C(=O)c1cc(NC(=O)C2CCC2)c2c(c1)nc(-c1ccncc1)n2C,.,-7%,-13%
CN1CCC(N(C)c2nc(-c3ccc([N+](=O)[O-])cc3)nc3ccccc23)CC1,4.5µM*,10µM*,?
Cc1cc2c(Nc3ccccc3)ncnc2s1,?,-27%,-6%
CC1CCCCN1C(=O)COC(=O)c1ccc(S(C)(=O)=O)c([N+](=O)[O-])c1 (stereo not drawn),.,-20%,-17%
Cc1ccc2cc(C#N)c(N3CCCN(C(=O)C4CCCO4)CC3)nc2c1 (stereo not drawn),1%,.,.
O=CN1CCN(C(C(=O)NC2CCCCC2)c2ccc(Cl)cc2)CC1 (stereo not drawn),11%,-8%,-14%
C[N+](C)(C)c1ccc(/C=C2\C=Cc3ccccc32)cc1,.,-18%,9%
Cc1ccc(-c2nnn3c2nc(NCCc2ccc(S(N)(=O)=O)cc2)c2ccccc23)cc1,-20%,-17%,-9%
Cc1ccc(OCC(=O)Nc2ccc(C(=O)OCc3cc(=O)n4ccsc4n3)cc2)cc1C,.,-13%,-15%
CC(=O)Nc1nc2ccccc2n1CCOc1ccccc1,-4%,-9%,-13%
O=C(C1CCC(CNS(=O)(=O)c2cccs2)CC1)N1CCN(c2ccc(Cl)cc2)CC1 (stereo not drawn),3.5µM*,?,?
CC(=O)NC(CCS(C)(=O)=O)C(=O)Nc1cc(Cl)ccc1Cl (stereo not drawn),10%,-4%,i
COc1cc2c(cc1NC(=O)/C=C/c1ccc([N+](=O)[O-])cc1)oc1ccccc12,-28%,3%,8%
COc1ccc(CN2CCCC(n3cc(C(=O)N4CCCCC4)nn3)C2)c(OC)c1OC (stereo not drawn),.,-7%,-6%
Cc1nc(Nc2ccc(Cl)cc2Cl)sc1C(=O)Nc1ccccc1,10µM*,4%,i
COc1ccc(S(=O)(=O)Nc2cccc(S(=O)(=O)N(C)C)c2)cc1[N+](=O)[O-],16%,.,.
C1CCC(NC(=NC2C3CC4CC(C3)CC2C4)N2CCOCC2)CC1 (stereo not drawn),.,-13%[60.7 µM],?
COc1ccc(F)cc1CSc1nnnn1-c1ccc(O)cc1,?,-15%,?
SMILES,HCV inhibitor,VACV Venus inh,Vaccinia mCherry
C/C(=N\NC(=O)c1cc2ccccc2cc1O)c1cc2ccccc2o1,?,-14%,-24%
O=C1C(Cl)=C(NCCCN2CCOCC2)C(=O)c2ccccc21,10µM*,23%,-11%
COc1ccc(Cl)cc1Nc1nc(-c2sc(NC(=O)c3ccco3)nc2C)cs1,2.5µM*,-23%,-27%
Cc1cnc(-n2ncc(C(=O)NCc3ccncc3)c2C2CC2)nc1-c1cccs1,.,-28%,?
CC(=O)Nc1cccc(NC(=O)c2cc(-c3cccnc3)nc3ccc(Cl)cc23)c1,?,-6%,-10%
CCOC(=O)C(NC(=O)CCl)(Nc1sc(C)c(CC)c1C#N)C(F)(F)F (stereo not drawn),?,?,10µM*
CC(C)C1N=C2c3ccccc3N=C(SCC(=O)NCc3ccccc3Cl)N2C1=O (stereo not drawn),.,-10%,-11%
CCN(CC)c1ccc(NC(=O)c2ccc(=O)[nH]c2)cc1S(=O)(=O)Nc1ccccc1OC,22µM*,-25%,i
OCC1(Cc2ccccc2)CCN(Cc2cnc(-c3cccc4ccccc34)nc2)CC1,-25%,-17%,i
Cn1cc(CCC(=O)NCCCc2ccccc2)c2ccccc21,-10%,-14%,i
CCOC(=O)Nc1cccc2ccccc12,2%,-18%,-12%
